# Assay results as given in article PMC7862700, “An all-to-all approach to the identification of sequence-specific readers for epigenetic DNA modifications on cytosine”.
# How the values were obtained:
# Assay in all cases: DAPPL (digital affinity profiling via proximity ligation, sequencing); 10 mM Tris-HCl pH 7.5, 50 mM NaCl, 1 mM DTT, 4% glycerol, room temperature, 30 min; GST-TFs on glutathione beads, 16-mer random dsDNA library, 0.1% formaldehyde crosslink after washing; high values mean tight binding
# [1] = biological target: T1, FLI1 (Homo sapiens, UniProt Q01543 1-452); conditions: protein: recombinant; tags: N-terminal GST; dsDNA, one strand shown
# T1 sequence: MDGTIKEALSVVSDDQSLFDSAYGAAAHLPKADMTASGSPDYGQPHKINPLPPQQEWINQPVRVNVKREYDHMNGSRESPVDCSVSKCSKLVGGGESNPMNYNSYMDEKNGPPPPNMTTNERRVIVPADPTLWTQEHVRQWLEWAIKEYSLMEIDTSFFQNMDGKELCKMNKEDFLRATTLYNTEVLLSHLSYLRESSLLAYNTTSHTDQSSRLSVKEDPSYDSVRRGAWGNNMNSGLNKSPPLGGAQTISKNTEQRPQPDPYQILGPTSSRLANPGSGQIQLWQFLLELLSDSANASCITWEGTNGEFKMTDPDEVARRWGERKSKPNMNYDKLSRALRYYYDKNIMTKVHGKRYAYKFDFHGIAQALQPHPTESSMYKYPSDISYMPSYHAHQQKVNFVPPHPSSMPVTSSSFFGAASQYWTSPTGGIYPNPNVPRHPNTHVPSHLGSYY
# How it was run: (§1)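 Binding signal is given per hexamer as its read frequency for a factor divided by its frequency in the tag-only sample. GST-fused human transcription factors were expressed in yeast, captured on glutathione beads, barcoded with DNA and pooled with that sample, then incubated with 200 nmole of a 16-mer random double-stranded DNA library in Tris/NaCl/DTT/glycerol buffer for 30 min at room temperature. The pools were then washed, crosslinked, proximity-ligated, amplified by PCR and sequenced on an Illumina NextSeq500.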
# [2] = biological target: T2, ELK1 (Homo sapiens, UniProt P19419 1-428); conditions: protein: recombinant; tags: N-terminal GST; dsDNA, one strand shown
# T2 sequence: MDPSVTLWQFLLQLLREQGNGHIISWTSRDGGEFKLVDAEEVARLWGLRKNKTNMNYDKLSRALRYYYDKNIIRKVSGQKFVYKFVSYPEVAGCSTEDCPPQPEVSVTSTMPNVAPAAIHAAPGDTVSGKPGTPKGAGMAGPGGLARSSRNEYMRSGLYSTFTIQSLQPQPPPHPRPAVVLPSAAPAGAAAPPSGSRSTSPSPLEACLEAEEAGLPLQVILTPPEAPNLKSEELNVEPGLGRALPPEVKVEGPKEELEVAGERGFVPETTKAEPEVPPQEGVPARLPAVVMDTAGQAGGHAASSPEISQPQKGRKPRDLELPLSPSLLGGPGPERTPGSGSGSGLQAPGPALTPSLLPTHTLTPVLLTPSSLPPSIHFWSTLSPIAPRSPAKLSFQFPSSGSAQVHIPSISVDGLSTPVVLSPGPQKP
# How it was run: as §1
# [3] = biological target: T3, GABPA (Homo sapiens, UniProt Q06546 1-454); conditions: protein: recombinant; tags: N-terminal GST; dsDNA, one strand shown
# T3 sequence: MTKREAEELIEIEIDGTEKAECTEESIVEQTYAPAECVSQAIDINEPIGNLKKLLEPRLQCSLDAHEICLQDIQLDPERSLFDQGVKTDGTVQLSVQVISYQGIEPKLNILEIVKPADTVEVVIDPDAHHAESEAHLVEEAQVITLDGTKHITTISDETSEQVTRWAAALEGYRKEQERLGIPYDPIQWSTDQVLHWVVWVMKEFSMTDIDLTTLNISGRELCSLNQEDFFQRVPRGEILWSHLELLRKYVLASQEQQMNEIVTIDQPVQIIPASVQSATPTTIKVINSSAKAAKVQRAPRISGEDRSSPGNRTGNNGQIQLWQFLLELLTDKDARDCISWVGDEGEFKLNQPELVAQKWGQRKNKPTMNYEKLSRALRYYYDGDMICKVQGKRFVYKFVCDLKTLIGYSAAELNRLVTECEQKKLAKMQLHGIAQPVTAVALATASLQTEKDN
# How it was run: as §1
# [4] = biological target: T4, ERG (Homo sapiens, UniProt P11308 1-479); conditions: protein: recombinant; tags: N-terminal GST; dsDNA, one strand shown
# T4 sequence: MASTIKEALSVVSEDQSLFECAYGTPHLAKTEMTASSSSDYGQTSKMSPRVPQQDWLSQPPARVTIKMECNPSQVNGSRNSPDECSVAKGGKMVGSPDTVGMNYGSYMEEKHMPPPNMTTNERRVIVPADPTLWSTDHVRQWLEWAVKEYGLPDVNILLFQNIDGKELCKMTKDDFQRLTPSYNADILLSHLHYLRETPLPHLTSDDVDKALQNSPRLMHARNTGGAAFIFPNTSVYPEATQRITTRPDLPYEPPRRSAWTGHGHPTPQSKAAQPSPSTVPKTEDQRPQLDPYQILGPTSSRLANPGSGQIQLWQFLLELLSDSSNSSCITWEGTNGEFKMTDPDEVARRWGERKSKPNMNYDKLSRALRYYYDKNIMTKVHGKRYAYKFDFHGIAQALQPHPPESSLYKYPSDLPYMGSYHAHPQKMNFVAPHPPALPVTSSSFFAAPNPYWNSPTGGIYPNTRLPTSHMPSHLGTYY
# How it was run: as §1
# [5] = biological target: ELF1 (Homo sapiens, UniProt P32519 1-619); conditions: protein: recombinant; tags: N-terminal GST; dsDNA, one strand shown
# Chain of ELF1 (P32519 whole entry): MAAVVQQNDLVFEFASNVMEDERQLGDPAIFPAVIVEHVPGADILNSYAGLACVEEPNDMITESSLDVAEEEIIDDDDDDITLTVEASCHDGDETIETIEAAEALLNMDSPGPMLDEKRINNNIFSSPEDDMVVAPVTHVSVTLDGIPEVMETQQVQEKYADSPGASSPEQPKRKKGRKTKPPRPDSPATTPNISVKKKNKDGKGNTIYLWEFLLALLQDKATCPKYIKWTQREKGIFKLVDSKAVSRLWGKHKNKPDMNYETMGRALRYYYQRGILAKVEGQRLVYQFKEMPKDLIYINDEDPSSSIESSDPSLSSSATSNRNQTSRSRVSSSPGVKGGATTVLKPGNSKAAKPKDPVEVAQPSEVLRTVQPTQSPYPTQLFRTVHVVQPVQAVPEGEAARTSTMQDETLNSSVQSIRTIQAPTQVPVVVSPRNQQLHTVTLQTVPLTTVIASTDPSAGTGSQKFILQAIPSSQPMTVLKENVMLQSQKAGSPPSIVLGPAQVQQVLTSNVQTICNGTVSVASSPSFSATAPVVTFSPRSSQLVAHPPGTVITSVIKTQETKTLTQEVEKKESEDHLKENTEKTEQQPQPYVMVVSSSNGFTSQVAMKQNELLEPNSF
# How it was run: as §1
# [6] = biological target: T5, EHF (Homo sapiens, UniProt Q9NZC4 1-300); conditions: protein: recombinant; tags: N-terminal GST; dsDNA, one strand shown
# T5 sequence: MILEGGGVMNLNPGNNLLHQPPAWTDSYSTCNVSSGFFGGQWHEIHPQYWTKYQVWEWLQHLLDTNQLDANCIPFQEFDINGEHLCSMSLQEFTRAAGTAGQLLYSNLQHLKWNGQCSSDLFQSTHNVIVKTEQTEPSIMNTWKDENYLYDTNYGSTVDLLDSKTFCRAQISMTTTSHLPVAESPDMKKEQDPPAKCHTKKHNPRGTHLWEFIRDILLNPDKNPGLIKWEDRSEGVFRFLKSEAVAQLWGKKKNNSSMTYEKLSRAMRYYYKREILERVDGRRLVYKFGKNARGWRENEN
# How it was run: as §1
# [7] = biological target: SPI1 (Homo sapiens, UniProt P17947 1-270); conditions: protein: recombinant; tags: N-terminal GST; dsDNA, one strand shown
# How it was run: as §1
# [8] = biological target: SPIB (Homo sapiens, UniProt Q01892 1-262); conditions: protein: recombinant; tags: N-terminal GST; dsDNA, one strand shown
# Chain of SPIB (Q01892 whole entry): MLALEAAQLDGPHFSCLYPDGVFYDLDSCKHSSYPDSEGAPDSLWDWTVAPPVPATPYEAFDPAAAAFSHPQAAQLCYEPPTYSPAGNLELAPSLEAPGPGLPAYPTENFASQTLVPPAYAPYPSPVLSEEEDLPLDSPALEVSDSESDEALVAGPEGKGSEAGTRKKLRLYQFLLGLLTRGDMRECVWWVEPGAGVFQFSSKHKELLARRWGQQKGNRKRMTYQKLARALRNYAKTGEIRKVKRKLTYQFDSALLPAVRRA
# How it was run: as §1
# [9] = biological target: T6, ELK3 (Homo sapiens, UniProt P41970 1-407); conditions: protein: recombinant; tags: N-terminal GST; dsDNA, one strand shown
# T6 sequence: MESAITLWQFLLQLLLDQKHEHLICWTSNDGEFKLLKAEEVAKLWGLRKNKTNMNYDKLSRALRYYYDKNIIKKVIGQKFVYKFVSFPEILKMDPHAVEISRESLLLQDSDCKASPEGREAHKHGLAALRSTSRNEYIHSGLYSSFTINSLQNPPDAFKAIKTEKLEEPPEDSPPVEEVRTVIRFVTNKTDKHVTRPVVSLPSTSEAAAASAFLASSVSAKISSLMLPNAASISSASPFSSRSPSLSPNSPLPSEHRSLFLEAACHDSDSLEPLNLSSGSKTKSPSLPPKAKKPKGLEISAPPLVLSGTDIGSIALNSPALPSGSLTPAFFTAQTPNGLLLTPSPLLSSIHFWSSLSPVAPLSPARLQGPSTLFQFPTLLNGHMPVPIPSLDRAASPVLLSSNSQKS
# How it was run: as §1
# [10] = biological target: T7, FEV (Homo sapiens, UniProt Q99581 1-238); conditions: protein: recombinant; tags: N-terminal GST; dsDNA, one strand shown
# T7 sequence: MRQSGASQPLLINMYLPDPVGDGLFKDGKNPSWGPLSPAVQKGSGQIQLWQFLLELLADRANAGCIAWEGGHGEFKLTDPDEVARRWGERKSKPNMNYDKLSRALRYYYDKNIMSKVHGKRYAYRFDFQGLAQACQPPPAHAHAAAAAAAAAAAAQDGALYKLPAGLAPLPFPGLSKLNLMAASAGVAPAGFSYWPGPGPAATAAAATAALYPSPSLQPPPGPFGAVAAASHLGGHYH
# How it was run: as §1
# [11] = biological target: ETV5 (Homo sapiens, UniProt P41161 1-510); conditions: protein: recombinant; tags: N-terminal GST; dsDNA, one strand shown
# Chain of ETV5 (P41161 whole entry): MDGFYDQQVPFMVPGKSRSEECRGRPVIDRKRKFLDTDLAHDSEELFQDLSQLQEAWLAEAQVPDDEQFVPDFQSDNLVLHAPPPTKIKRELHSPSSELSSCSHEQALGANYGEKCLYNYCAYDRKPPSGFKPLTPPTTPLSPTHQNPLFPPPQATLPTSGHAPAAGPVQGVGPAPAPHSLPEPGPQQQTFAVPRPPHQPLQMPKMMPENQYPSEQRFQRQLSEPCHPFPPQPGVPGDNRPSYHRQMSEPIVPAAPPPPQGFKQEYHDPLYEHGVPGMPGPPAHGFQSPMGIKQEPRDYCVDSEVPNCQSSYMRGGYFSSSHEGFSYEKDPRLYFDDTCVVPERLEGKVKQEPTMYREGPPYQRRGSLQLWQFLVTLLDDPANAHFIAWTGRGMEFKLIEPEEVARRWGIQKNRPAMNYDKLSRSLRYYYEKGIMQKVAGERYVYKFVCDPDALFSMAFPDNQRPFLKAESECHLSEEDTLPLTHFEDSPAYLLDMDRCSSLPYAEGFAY
# How it was run: as §1
# [12] = biological target: HSF1 (Homo sapiens, UniProt Q00613 1-529); conditions: protein: recombinant; tags: N-terminal GST; chain copies: 3; dsDNA, one strand shown
# Chain of HSF1 (Q00613 whole entry): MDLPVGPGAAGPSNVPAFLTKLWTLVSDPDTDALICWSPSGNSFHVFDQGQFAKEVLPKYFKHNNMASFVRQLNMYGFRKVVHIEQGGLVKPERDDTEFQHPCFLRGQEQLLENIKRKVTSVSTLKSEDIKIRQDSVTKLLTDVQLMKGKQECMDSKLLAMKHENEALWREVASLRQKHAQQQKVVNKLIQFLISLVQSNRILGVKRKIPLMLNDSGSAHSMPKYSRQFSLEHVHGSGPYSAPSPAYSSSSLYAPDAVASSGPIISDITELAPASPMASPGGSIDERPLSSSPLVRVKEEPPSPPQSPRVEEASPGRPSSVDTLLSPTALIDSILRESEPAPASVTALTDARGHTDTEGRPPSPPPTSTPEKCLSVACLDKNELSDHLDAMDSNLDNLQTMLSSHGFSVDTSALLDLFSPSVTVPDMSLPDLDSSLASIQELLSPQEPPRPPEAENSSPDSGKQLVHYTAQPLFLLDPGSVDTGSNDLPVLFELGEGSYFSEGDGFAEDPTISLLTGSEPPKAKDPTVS
# How it was run: as §1
# [13] = biological target: T8, SPIC (Homo sapiens, UniProt Q8N5J4 1-248); conditions: protein: recombinant; tags: N-terminal GST; dsDNA, one strand shown
# T8 sequence: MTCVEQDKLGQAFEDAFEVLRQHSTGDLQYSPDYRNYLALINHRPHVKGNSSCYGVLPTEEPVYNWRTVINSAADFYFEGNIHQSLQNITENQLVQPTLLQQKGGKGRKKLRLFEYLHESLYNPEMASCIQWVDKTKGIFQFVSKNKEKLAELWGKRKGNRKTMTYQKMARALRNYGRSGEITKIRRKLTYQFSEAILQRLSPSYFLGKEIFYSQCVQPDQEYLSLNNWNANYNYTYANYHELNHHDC
# How it was run: as §1
# [14] = biological target: ELF4 (Homo sapiens, UniProt Q99607 1-663); conditions: protein: recombinant; tags: N-terminal GST; dsDNA, one strand shown
# Chain of ELF4 (Q99607 whole entry): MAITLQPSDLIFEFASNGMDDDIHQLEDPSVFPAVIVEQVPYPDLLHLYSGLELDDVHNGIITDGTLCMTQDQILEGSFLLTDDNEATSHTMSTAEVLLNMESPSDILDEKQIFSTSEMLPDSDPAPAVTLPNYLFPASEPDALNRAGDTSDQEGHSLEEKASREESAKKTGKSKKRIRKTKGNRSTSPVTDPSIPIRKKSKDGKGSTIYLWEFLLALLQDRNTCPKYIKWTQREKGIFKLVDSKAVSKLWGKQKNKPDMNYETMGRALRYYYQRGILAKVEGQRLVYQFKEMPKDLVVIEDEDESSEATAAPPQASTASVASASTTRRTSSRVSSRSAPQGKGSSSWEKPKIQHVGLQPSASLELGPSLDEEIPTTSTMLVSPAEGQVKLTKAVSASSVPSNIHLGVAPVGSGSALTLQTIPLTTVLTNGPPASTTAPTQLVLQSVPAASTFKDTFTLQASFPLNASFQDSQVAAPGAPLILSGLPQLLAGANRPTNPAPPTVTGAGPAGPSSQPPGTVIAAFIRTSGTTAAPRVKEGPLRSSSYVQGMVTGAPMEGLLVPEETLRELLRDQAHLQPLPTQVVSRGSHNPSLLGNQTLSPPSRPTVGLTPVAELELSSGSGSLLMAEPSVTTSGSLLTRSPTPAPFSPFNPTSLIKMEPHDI
# How it was run: as §1
# [15] = biological target: T9, ELK4 (Homo sapiens, UniProt P28324-2 1-405); conditions: protein: recombinant; tags: N-terminal GST; dsDNA, one strand shown
# T9 sequence: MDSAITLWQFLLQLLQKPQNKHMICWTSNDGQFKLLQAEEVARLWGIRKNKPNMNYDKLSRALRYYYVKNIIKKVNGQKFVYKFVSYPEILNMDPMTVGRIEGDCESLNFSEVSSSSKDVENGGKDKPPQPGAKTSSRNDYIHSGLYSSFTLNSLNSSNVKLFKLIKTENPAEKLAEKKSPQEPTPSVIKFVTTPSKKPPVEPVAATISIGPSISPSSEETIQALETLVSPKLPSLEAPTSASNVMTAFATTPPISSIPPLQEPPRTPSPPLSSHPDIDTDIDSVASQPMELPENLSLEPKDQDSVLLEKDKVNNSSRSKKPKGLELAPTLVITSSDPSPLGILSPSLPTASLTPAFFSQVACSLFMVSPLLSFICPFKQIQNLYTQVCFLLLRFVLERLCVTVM
# How it was run: as §1
# [16] = biological target: T10, ETV2 (Homo sapiens, UniProt O00321 1-342); conditions: protein: recombinant; tags: N-terminal GST; dsDNA, one strand shown
# T10 sequence: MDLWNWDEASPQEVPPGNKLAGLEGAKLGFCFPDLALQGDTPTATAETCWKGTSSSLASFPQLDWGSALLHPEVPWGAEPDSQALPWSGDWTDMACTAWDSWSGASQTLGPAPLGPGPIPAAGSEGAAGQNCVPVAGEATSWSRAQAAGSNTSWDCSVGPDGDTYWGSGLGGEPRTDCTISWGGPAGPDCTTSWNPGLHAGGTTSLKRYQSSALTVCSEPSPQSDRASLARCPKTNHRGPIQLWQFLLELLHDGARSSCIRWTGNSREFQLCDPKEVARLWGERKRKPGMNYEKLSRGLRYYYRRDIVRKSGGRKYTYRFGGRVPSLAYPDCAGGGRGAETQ
# How it was run: as §1
# [17] = biological target: T11, ELF3 (Homo sapiens, UniProt P78545 1-371); conditions: protein: recombinant; tags: N-terminal GST; dsDNA, one strand shown
# T11 sequence: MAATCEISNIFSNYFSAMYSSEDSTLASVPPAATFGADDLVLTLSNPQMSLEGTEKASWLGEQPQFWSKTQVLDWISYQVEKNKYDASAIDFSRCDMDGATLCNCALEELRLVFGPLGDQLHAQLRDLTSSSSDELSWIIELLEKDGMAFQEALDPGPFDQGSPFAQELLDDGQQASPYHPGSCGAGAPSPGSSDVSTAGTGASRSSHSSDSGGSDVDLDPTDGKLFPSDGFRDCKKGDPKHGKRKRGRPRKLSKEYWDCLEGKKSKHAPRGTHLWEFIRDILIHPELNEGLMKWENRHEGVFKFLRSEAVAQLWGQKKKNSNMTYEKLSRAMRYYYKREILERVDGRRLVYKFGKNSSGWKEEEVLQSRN
# How it was run: as §1
# [18] = biological target: CRX (Homo sapiens, UniProt O43186 1-299); conditions: protein: recombinant; tags: N-terminal GST; dsDNA, one strand shown
# Chain of CRX (O43186 whole entry): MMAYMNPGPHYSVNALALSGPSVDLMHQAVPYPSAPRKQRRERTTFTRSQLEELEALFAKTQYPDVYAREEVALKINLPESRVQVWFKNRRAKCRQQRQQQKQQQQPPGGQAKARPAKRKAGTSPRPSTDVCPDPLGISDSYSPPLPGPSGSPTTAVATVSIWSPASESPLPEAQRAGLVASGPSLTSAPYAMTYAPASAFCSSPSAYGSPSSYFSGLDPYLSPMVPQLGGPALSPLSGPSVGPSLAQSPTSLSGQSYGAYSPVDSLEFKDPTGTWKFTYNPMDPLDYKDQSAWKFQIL
# How it was run: as §1
# [19] = biological target: ETV1 (Homo sapiens, UniProt P50549 1-477); conditions: protein: recombinant; tags: N-terminal GST; dsDNA, one strand shown
# Chain of ETV1 (P50549 whole entry): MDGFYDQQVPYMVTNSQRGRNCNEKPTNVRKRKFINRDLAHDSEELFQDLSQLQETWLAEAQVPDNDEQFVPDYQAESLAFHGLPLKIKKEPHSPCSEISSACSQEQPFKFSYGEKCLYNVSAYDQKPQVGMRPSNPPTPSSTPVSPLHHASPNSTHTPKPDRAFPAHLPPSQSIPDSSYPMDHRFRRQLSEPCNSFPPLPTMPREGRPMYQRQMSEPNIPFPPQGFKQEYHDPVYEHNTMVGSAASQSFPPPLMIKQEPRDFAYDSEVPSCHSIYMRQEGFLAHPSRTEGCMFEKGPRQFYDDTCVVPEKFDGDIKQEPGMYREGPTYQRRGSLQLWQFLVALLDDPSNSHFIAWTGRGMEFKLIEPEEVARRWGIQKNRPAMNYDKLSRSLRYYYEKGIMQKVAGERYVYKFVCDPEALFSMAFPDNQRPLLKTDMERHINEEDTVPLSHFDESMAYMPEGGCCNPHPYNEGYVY
# How it was run: as §1
sequence,measurement,setting,value
GGCTCC,binding signal,[1],"1.33 fold enrichment (6-mer frequency, TF over GST control)"
same,binding signal,[2],"1.29 fold enrichment (6-mer frequency, TF over GST control)"
same,binding signal,[3],"1.44 fold enrichment (6-mer frequency, TF over GST control)"
same,binding signal,[4],"1.35 fold enrichment (6-mer frequency, TF over GST control)"
same,binding signal,[5],"1.3 fold enrichment (6-mer frequency, TF over GST control)"
same,binding signal,[6],"1.31 fold enrichment (6-mer frequency, TF over GST control)"
same,binding signal,[7],"1.22 fold enrichment (6-mer frequency, TF over GST control)"
same,binding signal,[8],"1.39 fold enrichment (6-mer frequency, TF over GST control)"
same,binding signal,[9],"1.27 fold enrichment (6-mer frequency, TF over GST control)"
same,binding signal,[10],"1.35 fold enrichment (6-mer frequency, TF over GST control)"
same,binding signal,[11],"1.37 fold enrichment (6-mer frequency, TF over GST control)"
same,binding signal,[12],"1.13 fold enrichment (6-mer frequency, TF over GST control)"
same,binding signal,[13],"1.16 fold enrichment (6-mer frequency, TF over GST control)"
same,binding signal,[14],"1.24 fold enrichment (6-mer frequency, TF over GST control)"
same,binding signal,[15],"1.29 fold enrichment (6-mer frequency, TF over GST control)"
same,binding signal,[16],"1.43 fold enrichment (6-mer frequency, TF over GST control)"
same,binding signal,[17],"1.32 fold enrichment (6-mer frequency, TF over GST control)"
same,binding signal,[18],"1.1 fold enrichment (6-mer frequency, TF over GST control)"
same,binding signal,[19],"1.24 fold enrichment (6-mer frequency, TF over GST control)"
